Values joined by “and” are separate entries in the source; they are usually repeats but may differ in a detail not shown here. Identical values can stand only once. Records with an inconclusive call do not appear. Where a call stands in place of a potency, no number is given. Values without a mark were called inactive. Active and inactive are the calls of the source. Unless noted, the call rests on the fitted dose curve; in most records, active means well fitted curve in the direction sought with a large enough effect in the repeat runs; inconclusive means weak or mixed curves; inactive means no such curve, though single readings can be large; an effect the other way counts as inactive or inconclusive.
Tests used:
[1] = qHTS assay to identify small molecule antagonists of the retinoid acid receptor (RAR) signaling pathway - cell viability counter screen (AID 1159551); further: nearly all actives have a fitted effect of over 35% in size; further: potency means the concentration at half of the fitted maximal effect
Procedure, shortened: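 Viability of C3RL4 cells is quantified from ATP by luminescence after 6 h treatment at 37 C with compounds and 1 uM retinol.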

[2] = qHTS assay to identify small molecule antagonists of the retinoic acid receptor (RAR) signaling pathway (AID 1159552; further: nearly all actives have a fitted effect of over 50% in size; further: potency means the concentration at half of the fitted maximal effect)
Procedure, shortened: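 Luminescent RARE reporter read-out in C3RL4 cells: 6 hr co-treatment at 37 C of test compounds with retinol at 1 uM final. Cells plated overnight beforehand; luciferase reagent incubated 30 min at room temperature before reading.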

[3] = qHTS assay to identify small molecule antagonists of the estrogen related receptor (ERR) signaling pathway from Tox21 library - cell viability counter screen (AID 1224834); further: nearly all actives have a fitted effect of over 30% in size; further: potency means the concentration at half of the fitted maximal effect
Procedure, shortened: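 In this quantitative HTS format, ERR cells receive compounds in DMSO and are incubated for 17.5 h at 37 C. Live-cell protease activity is then detected with CellTiter-Fluor.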

[4] = molecular target: Luciferin 4-monooxygenase (Photinus pyralis) (UniProt P08659); experiment: qHTS assay to identify small molecule inhibitors of firefly luciferase (AID 1224835); further: nearly all actives have a fitted effect of over 25% in size; further: potency means the concentration at half of the fitted maximal effect; on activity change, negative = inhibition: series mostly up to about 120 µM
Procedure, shortened: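 Quantitative HTS format; KM concentrations of both substrates. Purified P. pyralis FLuc activity quantified from luminescence images.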

[5] = qHTS assay to identify small molecule agonists of the constitutive androstane receptor (CAR) signaling pathway - cell viability counter screen (AID 1224836); further: nearly all actives have a fitted effect of over 45% in size; further: potency means the concentration at half of the fitted maximal effect; on viability change, negative = cytotoxic: series mostly up to about 92 µM
Procedure, shortened: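 Cell viability multiplexed with the CAR agonist screen: CellTiter-Fluor fluorescence after 23 hr at 37 C. HepG2-CYP2B6-hCAR cells got compounds at 15 concentrations with PK11195 at 0.75 uM final.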

[6] = qHTS assay to identify small molecule antagonists of the constitutive androstane receptor (CAR) signaling pathway - cell viability counter screen (AID 1224837); further: nearly all actives have a fitted effect of over 45% in size; further: potency means the concentration at half of the fitted maximal effect; on activity change, negative = cytotoxicity: series mostly up to about 92 µM
Procedure, shortened: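 In quantitative HTS format, compounds at 15 concentrations were applied to HepG2 cells double-transfected with hCAR and CYP2B6-2.2kb under 50 nM CITCO stimulation; live-cell protease activity was read after 23 hr via CellTiter-Fluor.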

[7] = molecular target: Nuclear receptor subfamily 1 group I member 3 (Homo sapiens) (UniProt Q14994); experiment: qHTS assay to identify small molecule antagonists of the constitutive androstane receptor (CAR) signaling pathway (AID 1224838); further: nearly all actives have a fitted effect of over 40% in size; further: potency means the concentration at half of the fitted maximal effect
Procedure, shortened: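 CITCO-stimulated (50 nM final) HepG2 cells stably transfected with hCAR and CYP2B6-2.2kb luciferase were exposed to compounds at 15 concentrations for 24 h at 37 C/5% CO2. A luciferase reagent was added and luminescence recorded after 30 min.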

[8] = molecular target: Nuclear receptor subfamily 1 group I member 3 (Homo sapiens) (UniProt Q14994); experiment: qHTS assay to identify small molecule agonists of the constitutive androstane receptor (CAR) signaling pathway (AID 1224839);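 further: HepG2 cells stably carrying human CAR and a CYP2B6 luciferase reporter; series mostly up to about 92 µM; nearly all actives have a fitted effect of over 15% in size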
Procedure, shortened: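 Luminescent ONE-Glo read-out after 24 hr, 37 C exposure of double-stable HepG2-CYP2B6-hCAR reporter cells to a 15-point compound series, in the presence of 0.75 uM PK11195 (final).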

[9] = qHTS assay to identify small molecule antagonists of the estrogen related receptor signaling pathway with the pleiotropic PPARgamma coactivator (PGC) from Tox21 10K library - cell viability counter screen (AID 1224840; active means well fitted cell-killing curve with a large enough effect in the repeat runs, not every such curve was filed as active; further: nearly all actives have a fitted effect of over 40% in size; further: potency means the concentration at half of the fitted maximal effect)
Procedure, shortened: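 Viability counter screen, PGC/ERR cells: 17.5 h compound exposure at 37 C, CellTiter-Fluor fluorescence endpoint.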

[10] = molecular target: Thyrotropin receptor (Homo sapiens) (UniProt P16473); experiment: qHTS assay to identify small molecule agonists of the thyroid stimulating hormone receptor (TSHR) signaling pathway (AID 1224843; calls by dose curve; further: nearly all actives have a fitted effect of over 45% in size)
Procedure, shortened: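 Compounds are titrated over 15 concentrations, in triplicate, onto TSHR-HEK293 cells seeded at 800/well. Plates sit 30 min at room temperature before cAMP-d2 and anti-cAMP cryptate are added; signal is read after a further hour.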

[11] = qHTS assay to identify small molecule agonists of the hypoxia (HIF-1) signaling pathway - cell viability counter screen (AID 1224844; calls by dose curve; further: nearly all actives have a fitted effect of over 50% in size; further: potency means the concentration at half of the fitted maximal effect)
Procedure, shortened: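 Same wells as the HIF-1 reporter screen; ME-180 cells carrying HRE-bla, 17 hr treatment at 37C; CellTiter-Glo luminescence read after 30 min at room temperature.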

[12] = qHTS assay to identify small molecule agonists of the estrogen related receptor signaling pathway with the pleiotropic PPARgamma coactivator (PGC) from Tox21 10K library (AID 1224842); further: nearly all actives have a fitted effect of over 15% in size; further: potency means the concentration at half of the fitted maximal effect
Procedure, shortened: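 PGC/ERR reporter cells (NTP line) were seeded 2,000 per well, rested 6 h at 37 C/5% CO2, then pin-dosed with compounds in DMSO for 18 h at 37 C; luciferase read by One-Glo luminescence after 30 min at room temperature.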

[13] = qHTS assay to identify small molecule antagonists of the estrogen related receptor signaling pathway with the pleiotropic PPARgamma coactivator (PGC) from Tox21 10K library (AID 1224841; call rule not given here; further: actives are mostly falling curves and most rising ones were filed inactive; nearly all actives have a fitted effect of over 50% in size; further: potency means the concentration at half of the fitted maximal effect; on activity, negative = inhibition: series mostly up to about 92 µM)
Procedure, shortened: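 In the PGC/ERR line, DMSO solutions of test chemicals are pin-delivered to 2,000 cells/well six hours after dispensing. Following eighteen hours' incubation, One-Glo reagent is added and luminescence recorded.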

[14] = qHTS assay to identify small molecule agonists of the retinoic acid receptor (RAR) signaling pathway (AID 1159553)
Procedure, shortened: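 Compounds dissolved in DMSO were pinned onto C3RL4 cells seeded the previous day, and plates were held 6 hr at 37 C. RARE-driven luciferase output was then read by luminescence.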

[15] = qHTS assay to identify small molecule agonists of the estrogen related receptor (ERR) signaling pathway (AID 1224820)
Procedure, shortened: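 An ERR cell line provided by NTP was seeded at 2,000 cells per well and allowed to settle for 6 h before compounds in DMSO were added. After 18 h at 37 C, luciferase activity was measured by One-Glo luminescence.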

Sequence of Thyrotropin receptor (Homo sapiens) (P16473 whole entry, looked up): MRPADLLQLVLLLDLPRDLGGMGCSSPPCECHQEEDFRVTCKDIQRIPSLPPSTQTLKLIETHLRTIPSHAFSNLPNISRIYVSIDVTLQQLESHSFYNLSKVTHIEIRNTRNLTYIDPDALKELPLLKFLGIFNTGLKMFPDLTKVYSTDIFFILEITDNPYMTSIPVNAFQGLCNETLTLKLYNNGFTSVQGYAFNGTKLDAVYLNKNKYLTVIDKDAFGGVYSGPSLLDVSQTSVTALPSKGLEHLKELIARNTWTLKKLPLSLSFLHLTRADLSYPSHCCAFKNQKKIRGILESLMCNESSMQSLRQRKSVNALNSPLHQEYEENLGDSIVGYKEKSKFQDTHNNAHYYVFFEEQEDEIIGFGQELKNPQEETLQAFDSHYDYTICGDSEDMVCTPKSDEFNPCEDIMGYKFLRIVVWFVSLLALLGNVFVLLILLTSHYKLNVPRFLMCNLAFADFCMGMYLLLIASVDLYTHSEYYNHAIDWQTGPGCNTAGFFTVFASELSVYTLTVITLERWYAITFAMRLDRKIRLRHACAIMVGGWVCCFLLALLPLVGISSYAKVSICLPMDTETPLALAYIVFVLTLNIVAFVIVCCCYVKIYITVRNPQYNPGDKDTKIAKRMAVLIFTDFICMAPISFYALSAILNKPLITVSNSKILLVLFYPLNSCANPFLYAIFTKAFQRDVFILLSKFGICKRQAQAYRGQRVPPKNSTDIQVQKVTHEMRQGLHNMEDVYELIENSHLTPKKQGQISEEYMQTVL
Sequence of Luciferin 4-monooxygenase (Photinus pyralis) (P08659 whole entry, looked up): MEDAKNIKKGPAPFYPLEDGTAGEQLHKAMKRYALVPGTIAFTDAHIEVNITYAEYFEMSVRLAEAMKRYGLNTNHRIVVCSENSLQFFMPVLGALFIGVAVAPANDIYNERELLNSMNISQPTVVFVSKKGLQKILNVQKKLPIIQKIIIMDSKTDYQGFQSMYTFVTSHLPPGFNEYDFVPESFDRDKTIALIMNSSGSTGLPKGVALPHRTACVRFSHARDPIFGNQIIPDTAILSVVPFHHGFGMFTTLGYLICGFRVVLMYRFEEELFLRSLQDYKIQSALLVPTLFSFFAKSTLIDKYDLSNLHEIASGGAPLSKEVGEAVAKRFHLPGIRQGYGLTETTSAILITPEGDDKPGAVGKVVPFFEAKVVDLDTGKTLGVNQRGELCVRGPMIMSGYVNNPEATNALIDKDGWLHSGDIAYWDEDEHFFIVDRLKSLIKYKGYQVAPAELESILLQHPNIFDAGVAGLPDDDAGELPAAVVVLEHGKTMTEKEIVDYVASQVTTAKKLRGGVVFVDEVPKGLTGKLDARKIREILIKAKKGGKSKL
Sequence of Nuclear receptor subfamily 1 group I member 3 (Homo sapiens) (Q14994 whole entry, looked up): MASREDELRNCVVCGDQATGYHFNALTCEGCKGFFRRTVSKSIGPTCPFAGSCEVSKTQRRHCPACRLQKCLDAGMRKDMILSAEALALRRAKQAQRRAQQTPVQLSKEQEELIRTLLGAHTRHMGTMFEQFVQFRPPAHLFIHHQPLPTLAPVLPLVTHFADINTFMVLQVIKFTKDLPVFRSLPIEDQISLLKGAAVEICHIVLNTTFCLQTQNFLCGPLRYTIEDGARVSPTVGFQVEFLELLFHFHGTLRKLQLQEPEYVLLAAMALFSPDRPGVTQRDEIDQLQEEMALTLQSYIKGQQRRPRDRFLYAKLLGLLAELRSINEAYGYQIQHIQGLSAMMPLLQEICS

CCCC(O)C(O)CO (stereo unspecified)
Potency [1]: inactive | Potency [2]: inactive | Potency [3]: inactive | Potency [4]: inactive | Potency [5]: inactive | Potency [6]: inactive | Potency [7]: inactive | Potency [8]: inactive | Potency [9]: inactive | Potency [10]: inactive | Potency [11]: inactive

OCCCCl
Potency [1]: inactive | Potency [2]: inactive | Potency [3]: inactive | Potency [4]: inactive | Potency [5]: inactive | Potency [6]: inactive | Potency [7]: inactive | Potency [8]: inactive | Potency [9]: inactive | Potency [12]: inactive | Potency [10]: inactive | Potency [11]: inactive

CCCCOC(=O)C(C)CC (stereo unspecified)
Potency [1]: inactive | Potency [2]: inactive | Potency [3]: inactive | Potency [4]: inactive | Potency [5]: inactive | Potency [6]: inactive | Potency [7]: inactive | Potency [8]: inactive | Potency [9]: inactive | Potency [13]: inactive | Potency [12]: inactive | Potency [10]: inactive | Potency [11]: inactive

C=CC/C=C/C/C=C/C/C=C/C
Potency [1]: inactive | Potency [2]: inactive | Potency [3]: inactive | Potency [4]: inactive | Potency [5]: inactive | Potency [6]: inactive | Potency [7]: inactive | Potency [8]: inactive | Potency [9]: inactive | Potency [13]: inactive | Potency [12]: inactive | Potency [10]: inactive | Potency [11]: inactive

Cc1ccc(O)cn1
Potency [1]: inactive | Potency [2]: inactive | Potency [3]: inactive | Potency [4]: inactive | Potency [5]: inactive | Potency [6]: inactive | Potency [7]: inactive | Potency [8]: inactive | Potency [9]: inactive | Potency [13]: inactive | Potency [12]: inactive | Potency [10]: inactive | Potency [11]: inactive

O=C1Nc2ccc(Cl)cc2[C@@](C#CC2CC2)(C(F)(F)F)O1
Potency [1]: inactive | Potency [2]: 29.8 µM (active) | Potency [14]: inactive | Potency [4]: inactive | Potency [5]: inactive | Potency [6]: inactive | Potency [8]: inactive | Potency [9]: inactive

CSc1ccc2c(c1)N(CCC1CCCCN1C)c1ccccc1S2 (stereo unspecified)
Potency [1]: 60.9 µM (active) | Potency [2]: 24.2 µM (active) and 29.8 µM (active) | outcome [15]: inactive | Potency [3]: 43.1 µM (active) and 33.5 µM (active) | Potency [4]: inactive | Potency [6]: 54.3 µM (active) | Potency [7]: inactive | Potency [9]: 30.5 µM (active) and 29.8 µM (active) | Potency [10]: inactive | Potency [11]: 21.8 µM (active) and 21.3 µM (active)

CC1CNCC(C)O1 (stereo unspecified)
Potency [1]: inactive | Potency [2]: inactive | Potency [3]: inactive | Potency [4]: inactive | Potency [5]: inactive | Potency [6]: inactive | Potency [7]: inactive | Potency [8]: inactive | Potency [9]: inactive | Potency [10]: inactive | Potency [11]: inactive

CC(C)CCOCCC(C)C
Potency [1]: inactive | Potency [2]: inactive | Potency [3]: inactive | Potency [4]: inactive | Potency [5]: inactive | Potency [6]: inactive | Potency [7]: inactive | Potency [8]: inactive | Potency [9]: inactive | Potency [13]: inactive | Potency [10]: inactive | Potency [11]: inactive

C[C@H]1O[C@@H](O[C@H]2[C@@H](O)C[C@H](O[C@H]3[C@@H](O)C[C@H](O[C@H]4CC[C@@]5(C)[C@H](CC[C@@H]6[C@@H]5C[C@@H](O)[C@]5(C)[C@@H](C7=CC(=O)OC7)CC[C@]65O)C4)O[C@@H]3C)O[C@@H]2C)C[C@H](O)[C@@H]1O
Potency [1]: inactive | Potency [2]: inactive | Potency [14]: inactive | Potency [3]: 86.4 nM (active) and 95.8 nM (active) | Potency [13]: 154 nM (active) and 107 nM (active) | Potency [12]: inactive | Potency [11]: 123 nM (active) and 153 nM (active)

O=C1OC(OC(=O)c2cccnc2Nc2cccc(C(F)(F)F)c2)c2ccccc21 (stereo unspecified)
Potency [1]: inactive | Potency [2]: inactive | Potency [3]: inactive | Potency [4]: inactive | Potency [5]: inactive | Potency [6]: inactive | Potency [7]: inactive | Potency [8]: inactive | Potency [9]: inactive | Potency [13]: inactive | Potency [12]: inactive | Potency [10]: inactive | Potency [11]: inactive

CS(C)(=O)=O
Potency [1]: inactive | Potency [2]: inactive | Potency [3]: inactive | Potency [4]: inactive | Potency [5]: inactive | Potency [6]: inactive | Potency [7]: inactive | Potency [8]: inactive | Potency [9]: inactive | Potency [12]: inactive | Potency [10]: inactive | Potency [11]: inactive

CC1(C)C(=O)N(Br)C(=O)N1Br
Potency [1]: inactive | Potency [2]: inactive | Potency [14]: inactive | Potency [3]: inactive | Potency [6]: inactive | Potency [7]: inactive | Potency [8]: inactive | Potency [9]: inactive | Potency [13]: inactive | Potency [12]: inactive | Potency [10]: inactive | Potency [11]: inactive

COc1cc(C(C)C)c2c(c1)S(=O)(=O)N(COc1cc(=O)n3cccc(OCCN4CCCCC4)c3n1)C2=O
activity change, negative = cytotoxicity [1]: 5.72% [at 19 µM] | activity, negative = inhibition [2]: 1.67% [at 19 µM] | Potency [14]: inactive | activity change, negative = inhibition [4]: -3.11% [at 23.6 µM] | viability change, negative = cytotoxic [5]: -20.4% [at 19 µM] | activity change, negative = cytotoxicity [6]: -19.6% [at 19 µM] | activity, negative = inhibition [7]: -19.4% [at 19 µM] | activation [8]: -2.29% [at 19 µM] | viability change, negative = cytotoxic [9]: -15.4% [at 19 µM] | activation [10]: -0.216% [at 19 µM] | activity change, negative = cytotoxicity [11]: -17% [at 15.8 µM]

COc1cccc(OC)c1O
Potency [1]: inactive | Potency [2]: inactive | Potency [3]: inactive | Potency [4]: inactive | Potency [5]: inactive | Potency [6]: inactive | Potency [7]: inactive | Potency [8]: inactive | Potency [9]: inactive | Potency [10]: inactive | Potency [11]: inactive

Cc1cccc(N(C)C)c1
Potency [1]: inactive | Potency [2]: inactive | Potency [3]: inactive | Potency [4]: inactive | Potency [5]: inactive | Potency [6]: inactive | Potency [7]: inactive | Potency [8]: inactive | Potency [9]: inactive | Potency [13]: inactive | Potency [12]: inactive | Potency [10]: inactive | Potency [11]: inactive

O=C1C=CC(=O)N1c1ccccc1
Potency [1]: 30.6 µM (active) | Potency [2]: 6.11 µM (active) | Potency [3]: 43.3 µM (active) | Potency [4]: 22.4 µM (active) | Potency [5]: 54.5 µM (active) | Potency [6]: 27.3 µM (active) | Potency [7]: 27.3 µM (active) | Potency [8]: inactive | Potency [9]: 30.6 µM (active) | Potency [13]: 54.5 µM (active) | Potency [11]: 21.9 µM (active)

Cc1ccc(CCn2c3c(c4cc(Cl)ccc42)CN(C)CC3)cn1
Potency [1]: inactive | Potency [2]: inactive | Potency [14]: inactive | Potency [4]: inactive | Potency [5]: inactive | Potency [7]: inactive | Potency [13]: inactive | Potency [12]: 9.44 µM (active)
